The sample as a whole holds a higher share of hits than the screen did.
TbPYK inhibitor: T. brucei pyruvate kinase inhibition. Q57TT1. TbPYK enzyme, Kinase-Glo Plus ATP luminescence, 45 min. Potency, µM (series often up to 76.8 µM), without a hit: at the highest dose activity, negative = inhibition, most hits filed as inhibitors. 410,000 compounds, 0.12% hits; also: potency is read from the fitted curve at half-maximal effect; % is scaled to controls: 0 for no effect and ±100 for the full control effect; nearly all actives have a fitted effect of over 50% in size
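In this concentration-response screen, enzyme-free wells defined baseline while DMSO plates tracked drift. Each reaction combined TbPYK, substrate, compound and 130 uM ADP for 45 min at room temperature. Kinase-Glo Plus luminescence gave the signal.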
FBPA Giardia inh: blocks Giardia fructose-bisphosphate aldolase activity; A8B2U2; purified Giardia FBPA; Potency, µM (top dose mostly 59.6 µM), for inactives: at the top dose activity, negative = inhibition, most hits filed as inhibitors; 290,000 compounds, 0.71% hits; also: potency is read from the fitted curve at half-maximal effect; % is scaled to controls: 0 for no effect and ±100 for the full control effect; nearly all actives have a fitted effect of over 55% in size
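Giardia FBPA (40 nM reagent) was preincubated 10 min at RT with compound (up to 57.5 uM final), then substrate plus GAPDH/TPI/NAD/arsenate coupling system with diaphorase/resazurin was added; resorufin fluorescence (525/598 nm) was read after 20 min.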
Shiga inhibitor: blocks Shiga toxin action in Vero cells; Vero cells, Shiga toxin protein synthesis inhibition reporter; inhibition, % at 38.7 µM; 290,000 compounds, 9.2% hits; in the data active = inhibition mostly above about 28%, no sharp cut-off; inactive = mostly below about 43%; also: 0% is about no effect
LmPK inhibitor: inhibitors of Leishmania mexicana pyruvate kinase. purified LmPK, Kinase-Glo ATP luminescence, 1 h. 290,000 compounds, 0.37% hits. Potency, µM (titrated, usually from 57.5 µM), for inactives: at the highest dose activity change, negative = inhibition, actives largely listed as inhibitors; also: potency is read from the fitted curve at half-maximal effect; % is scaled to controls: 0 for no effect and ±100 for the full control effect
Target sequence (Q27686 whole entry, looked up): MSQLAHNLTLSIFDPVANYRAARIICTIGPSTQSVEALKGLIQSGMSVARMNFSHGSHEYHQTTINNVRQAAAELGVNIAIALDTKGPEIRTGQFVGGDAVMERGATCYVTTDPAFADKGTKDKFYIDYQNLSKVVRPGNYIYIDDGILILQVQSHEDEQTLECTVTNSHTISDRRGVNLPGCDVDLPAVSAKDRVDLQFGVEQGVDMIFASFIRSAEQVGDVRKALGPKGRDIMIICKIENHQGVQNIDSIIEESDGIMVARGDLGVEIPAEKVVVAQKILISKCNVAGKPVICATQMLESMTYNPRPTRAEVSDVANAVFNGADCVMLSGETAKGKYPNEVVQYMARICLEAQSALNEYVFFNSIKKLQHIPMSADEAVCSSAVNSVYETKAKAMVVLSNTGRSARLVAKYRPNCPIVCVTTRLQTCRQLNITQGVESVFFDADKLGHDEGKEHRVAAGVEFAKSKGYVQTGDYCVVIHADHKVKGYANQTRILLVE
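0.1 nM LmPK, 0.5 mM PEP, 0.1 mM ADP; 50 mM imidazole pH 7.2, 7 mM MgCl2, 50 mM KCl; 1 h RT. Kinase-Glo luminescence readout, normalized to no-enzyme (full inhibition) and uninhibited wells.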
CHX counter: affects cycloheximide protein synthesis inhibition readout, counter-screen. cell reporter, cycloheximide protein synthesis inhibition counterscreen. max response, %. 300,000 compounds, 12% hits; in the data active = max response mostly above about 13%, no sharp cut-off; inactive = mostly below about 14%; also: read at 38.3 µM for the half of the compounds with a filed dose; 0% is about no effect
RE007 growth inh: less growth of the S. pombe RE007 Vpr strain; S. pombe RE007 Vpr strain, BacTiter-Glo ATP luminescence, 24 h; Potency, µM (highest dose often 92.2 µM), for inactives: top-dose activity change, negative = less growth, hits mostly inhibitors; 360,000 compounds, 0.21% hits; AID 651644; active = well fitted falling curve with a large enough effect; inconclusive = small, poorly fitted or top-dose-only effect; inactive = no such curve, though single readings can be large or run the other way; also: potency is read from the fitted curve at half-maximal effect; % is scaled to controls: 0 for no effect and ±100 for the full control effect; nearly all actives have a fitted effect of over 50% in size
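Fission yeast strain RE007, carrying one chromosomally integrated HIV-1 vpr copy, was seeded at OD 0.01 in PMG+AL medium with 23 nL pinned compound. After 24 h at 30 °C and 99% humidity, viability was read by BacTiter-Glo luminescence.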
* hit, by the source's call; u = inconclusive; x = no result shown; [ ] = remark or other dose. Unless noted, calls follow the shape of the dose curve; as a rule, active = well fitted curve in the direction sought with a large enough effect; inconclusive = small, poorly fitted or top-dose-only effect, or another doubt; inactive = no such curve, though single readings can be large; an effect the other way counts as inactive or inconclusive.

SMILES | TbPYK inhibitor | FBPA Giardia inh | Shiga inhibitor | LmPK inhibitor | CHX counter | RE007 growth inh
COC(=O)N/N=C/c1ccc(-c2cccc(Cl)c2)o1 | 2% | -5% | 55* | -1% | 33* | -14%
CNc1ccc2nc3ccccc3[n+](C)c2c1 | u | -17% | 67* | -18% | 35* | u
O=c1[nH]c(=S)n(C2CC2)c(O)c1C=NCc1ccc(F)cc1 | 2% | 17% | -12 | 0% | 1 | -3%
CCOC(=O)c1cc2sc(C)cc2n1CC(=O)Nc1cccc(C)c1C | -8% | 4% | 0 | 5% | -1 | -3%
O=C(NC(=S)Nc1ccc(N2CCOCC2)cc1)c1ccccc1 | 3% | -17% | 42 | 1% | 16 | 3%
O=C(Nc1ccccc1)C1=C[C@@H](c2ccc(C(F)(F)F)cc2)C[C@@H](OCc2ccc(CO)cc2)O1 | 2% | -8% | 17 | 5% | 9 | 6%
CNC(=O)C1Cc2c(-c3ccccc3Oc3ccccc3)ccnc2O1 (stereo not drawn) | 8% | x | x | x | x | 3%
COc1ccc(NC(=S)Nc2ccc3nccnc3c2)cc1 | -8% | u | 54* | 1% | 31* | -2%
O=C(COC(=O)c1ccccc1O)Nc1ccc(OC(F)F)cc1 | 8% | 2% | 56* | -9% | 22* | -1%
COc1ccccc1CNC(=O)Cc1ccccc1 | -8% | -2% | 35* | -1% | 35* | 2%
OC(CNCCc1ccc(C(F)(F)F)cc1)COC(c1ccccc1)c1ccccc1 (stereo not drawn) | -17% | u | -23 | -5% | -11 | 15%
COc1ccc(N2CCN(CCNC(=O)c3ccc4c(c3)[nH]c(=S)n3c5ccccc5nc43)CC2)cc1 | -1% | -1% | 4 | -3% | -3 | 16%
C=CC1=C(C(=O)O)N2C(=O)[C@@H](NC(=O)/C(=N\O)c3csc(N)n3)[C@H]2SC1 (stereo in doubt) | -9% | x | x | x | x | -7%[18.4 µM]
CCn1cc2nc(SCc3cc(C)ccc3C)n(Cc3ccc(C)cc3)c(=O)c2n1 | -12% | x | x | x | x | x
Cc1cc(C)c(Cn2c(=O)n(CCCCCC(=O)NCc3ccc4c(c3)OCO4)c(=O)c3sccc32)c(C)c1 | 3% | x | x | x | x | x
Cc1ccc(CSc2ncnc3c2cnn3-c2ccccc2)cc1 | -7% | 0% | -12 | -5% | 1 | 11%
COc1ccc(N2CCN(C(=O)c3cc(S(=O)(=O)N4CCC(C)CC4)cn3C)CC2)cc1 | 2% | x | x | x | x | x
COc1cccc(C(=O)NNC(=S)NC2CCCCC2)c1 | -9% | 8% | 47* | 3% | 42* | -15%
COc1cc(/C=N/Nc2nc3ccccc3[nH]2)cc(OC)c1O | -21% | -7% | 73 | -20% | 18* | 1%
CCOC(=O)c1nc(C)n(-c2ccc(Cl)cc2)n1 | -5% | -15% | 12 | -2% | 20* | 19%
COc1ccc(C2(OC)Oc3cc(OC)ccc3C(=O)C2(O)OC)cc1 (stereo not drawn) | -2% | x | x | x | x | 0%
CC(C)C(=O)Nc1ccc(N2CCCC2)c(Cl)c1 | -1% | 0% | 56 | -5% | 44* | -1%
C/C(=N/N1CCN(Cc2cccc3ccccc23)CC1)c1ccco1 | -3% | 8% | 17* | -15% | 11 | -21%
CC(=O)c1cnc2cc(-c3ccc(Cl)cc3)nn2c1C | -5% | 5% | 56* | 3% | 21* | -1%
Cc1cc(C(=O)CN2C(=O)NC3(CCCCC3)C2=O)c(C)n1C | 1% | -2% | 45* | -2% | 38* | 20%
O=C1Nc2ccccc2C1Cc1ccccn1 (stereo not drawn) | -6% | -17% | 0 | -12% | -2 | 7%
Cc1ccn2c(=O)nc(SCC(=O)Nc3ccc4c(c3)OCCO4)nc2c1 | -5% | x | x | x | x | -16%
Cc1cc(C)c2c(N)c(C(=O)N3CCc4ccccc4C3)sc2n1 | -10% | -18% | -4 | 5% | 17 | -5%

From PubChem
